# Data: article PMC5700166
# Molecular target: T1, GST-Nv-NF-kB (Ser allele) (Nematostella vectensis, UniProt A7UNT2 2-411)
# T1 sequence: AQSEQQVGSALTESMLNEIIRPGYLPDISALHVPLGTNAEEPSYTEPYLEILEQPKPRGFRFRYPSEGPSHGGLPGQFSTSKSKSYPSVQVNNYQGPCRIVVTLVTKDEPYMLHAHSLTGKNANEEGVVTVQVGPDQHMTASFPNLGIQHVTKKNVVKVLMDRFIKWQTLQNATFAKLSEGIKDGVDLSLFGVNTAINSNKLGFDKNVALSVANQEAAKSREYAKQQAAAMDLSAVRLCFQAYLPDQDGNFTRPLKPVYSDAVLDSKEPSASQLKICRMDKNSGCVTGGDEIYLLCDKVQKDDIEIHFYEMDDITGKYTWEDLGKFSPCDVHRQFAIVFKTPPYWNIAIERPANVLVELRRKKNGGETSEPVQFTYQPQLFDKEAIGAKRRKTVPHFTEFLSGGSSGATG
# Experiment: protein-binding microarray (PBM); PBM: ~300 nM protein, 6 mM HEPES pH 7.8, 80 mM KCl, 0.5 mM EDTA, 0.5 mM EGTA, 6% glycerol, 35 ng/ul poly-dIdC, 1% milk, 1 h, room temperature; Ap Aiptasia and Nv Nematostella (sea anemones) / Co Capsaspora / Aq Amphimedon (sponge) / Dm Drosophila / Hu human; RHD is the Rel homology domain; high values mean tight binding
# Conditions: dsDNA, one strand shown
row,Sequence,binding signal
1,CCGATTAACATCAAATATTTCCCTGATGTTAATCGGGTCTTGATTCGCTTGACGCTGCTG,6.99 z-score
2,CCGATTAACATCAGAGTTTTCCCTGATGTTAATCGGGTCTTGATTCGCTTGACGCTGCTG,6.71 z-score
3,CCGATTAACATCAGACGTGGGAATGATGTTAATCGGGTCTTGATTCGCTTGACGCTGCTG,1.48 z-score
4,CCGATTAACATCAGGGGGGGGACTGATGTTAATCGGGTCTTGATTCGCTTGACGCTGCTG,4.69 z-score
5,CCGATTAACATCAGCATTTTCCCTGATGTTAATCGGGTCTTGATTCGCTTGACGCTGCTG,6.85 z-score
6,CCGATTAACATCAGCATGGGAAATGATGTTAATCGGGTCTTGATTCGCTTGACGCTGCTG,2.33 z-score
7,CCGATTAACATCACCCATTCCCCTGATGTTAATCGGGTCTTGATTCGCTTGACGCTGCTG,7.1 z-score
8,CCGATTAACATCAGGGGGGGGTATGATGTTAATCGGGTCTTGATTCGCTTGACGCTGCTG,3.75 z-score
9,CCGATTAACATCAAGGGGGGGTATGATGTTAATCGGGTCTTGATTCGCTTGACGCTGCTG,3.62 z-score
10,CCGATTAACATCACGTTTTTCCCTGATGTTAATCGGGTCTTGATTCGCTTGACGCTGCTG,6.7 z-score
11,CCGATTAACATCAGGGAAGACGTTGATGTTAATCGGGTCTTGATTCGCTTGACGCTGCTG,1.93 z-score
12,CCGATTAACATCAACCAATTCCCTGATGTTAATCGGGTCTTGATTCGCTTGACGCTGCTG,3.98 z-score
13,CCGATTAACATCAGGATTTTCCCTGATGTTAATCGGGTCTTGATTCGCTTGACGCTGCTG,7.34 z-score
14,CCGATTAACATCAACCTCCCCCCTGATGTTAATCGGGTCTTGATTCGCTTGACGCTGCTG,3.61 z-score
15,CCGATTAACATCAGGGAAGTACATGATGTTAATCGGGTCTTGATTCGCTTGACGCTGCTG,1.35 z-score
16,CCGATTAACATCAGGGGAGATTATGATGTTAATCGGGTCTTGATTCGCTTGACGCTGCTG,6.7 z-score
17,CCGATTAACATCAGGGGAACATATGATGTTAATCGGGTCTTGATTCGCTTGACGCTGCTG,6.74 z-score
18,CCGATTAACATCACTTTTTTCCCTGATGTTAATCGGGTCTTGATTCGCTTGACGCTGCTG,6.59 z-score
19,CCGATTAACATCAGGGGTGGGGATGATGTTAATCGGGTCTTGATTCGCTTGACGCTGCTG,3.28 z-score
20,CCGATTAACATCAAATTCTCCCCTGATGTTAATCGGGTCTTGATTCGCTTGACGCTGCTG,7.76 z-score

row,Sequence,binding signal
1,CCGATTAACATCAAAAGTTTCCCTGATGTTAATCGGGTCTTGATTCGCTTGACGCTGCTG,6.7 z-score
2,CCGATTAACATCAAGCCCCCCCATGATGTTAATCGGGTCTTGATTCGCTTGACGCTGCTG,3.1 z-score
3,CCGATTAACATCAATTTATCCCCTGATGTTAATCGGGTCTTGATTCGCTTGACGCTGCTG,7.39 z-score
4,CCGATTAACATCAACGTTTCCCCTGATGTTAATCGGGTCTTGATTCGCTTGACGCTGCTG,10.1 z-score
5,CCGATTAACATCACGTATTCCCCTGATGTTAATCGGGTCTTGATTCGCTTGACGCTGCTG,7.86 z-score
6,CCGATTAACATCAACGTGGGGCGTGATGTTAATCGGGTCTTGATTCGCTTGACGCTGCTG,1.09 z-score
7,CCGATTAACATCACTATTTTCCCTGATGTTAATCGGGTCTTGATTCGCTTGACGCTGCTG,6.91 z-score
8,CCGATTAACATCACAAATTTCCCTGATGTTAATCGGGTCTTGATTCGCTTGACGCTGCTG,6.92 z-score
9,CCGATTAACATCAAGGGAAAAATTGATGTTAATCGGGTCTTGATTCGCTTGACGCTGCTG,7 z-score
10,CCGATTAACATCAGGGGTAACACTGATGTTAATCGGGTCTTGATTCGCTTGACGCTGCTG,1.27 z-score
11,CCGATTAACATCAAAAATTCCCATGATGTTAATCGGGTCTTGATTCGCTTGACGCTGCTG,6.99 z-score
12,CCGATTAACATCAACCCCCCCCATGATGTTAATCGGGTCTTGATTCGCTTGACGCTGCTG,3.55 z-score
13,CCGATTAACATCAACCCCCCCCTTGATGTTAATCGGGTCTTGATTCGCTTGACGCTGCTG,3.93 z-score
14,CCGATTAACATCAACCAATCCCCTGATGTTAATCGGGTCTTGATTCGCTTGACGCTGCTG,6.6 z-score
15,CCGATTAACATCAAGGGAAAAAATGATGTTAATCGGGTCTTGATTCGCTTGACGCTGCTG,7.2 z-score
16,CCGATTAACATCAATTTCCCGTATGATGTTAATCGGGTCTTGATTCGCTTGACGCTGCTG,4.4 z-score
17,CCGATTAACATCAAAGGGAATTCTGATGTTAATCGGGTCTTGATTCGCTTGACGCTGCTG,6.91 z-score
18,CCGATTAACATCACATACCCCCCTGATGTTAATCGGGTCTTGATTCGCTTGACGCTGCTG,3.69 z-score
19,CCGATTAACATCACTCTTTCCCCTGATGTTAATCGGGTCTTGATTCGCTTGACGCTGCTG,7.19 z-score

# Molecular target: T2, GST-Co-NF-kB (Capsaspora owczarzaki, UniProt F1ARL5 200-546)
# T2 sequence: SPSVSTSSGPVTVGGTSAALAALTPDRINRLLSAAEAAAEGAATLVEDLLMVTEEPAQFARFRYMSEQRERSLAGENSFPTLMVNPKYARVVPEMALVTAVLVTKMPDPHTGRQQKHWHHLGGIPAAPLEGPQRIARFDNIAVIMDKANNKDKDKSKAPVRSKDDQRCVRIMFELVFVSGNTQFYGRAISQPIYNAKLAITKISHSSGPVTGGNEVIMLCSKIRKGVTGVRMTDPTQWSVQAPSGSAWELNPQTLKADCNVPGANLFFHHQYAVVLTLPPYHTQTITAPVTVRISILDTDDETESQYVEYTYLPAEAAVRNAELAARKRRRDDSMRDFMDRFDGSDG
# Experiment: as above
# Conditions: dsDNA, one strand shown
row,Sequence,binding signal
1,CCGATTAACATCAAATATTTCCCTGATGTTAATCGGGTCTTGATTCGCTTGACGCTGCTG,5.89 z-score
2,CCGATTAACATCAGAGTTTTCCCTGATGTTAATCGGGTCTTGATTCGCTTGACGCTGCTG,4.75 z-score
3,CCGATTAACATCAGACGTGGGAATGATGTTAATCGGGTCTTGATTCGCTTGACGCTGCTG,2.5 z-score
4,CCGATTAACATCAGGGGGGGGACTGATGTTAATCGGGTCTTGATTCGCTTGACGCTGCTG,4.78 z-score
5,CCGATTAACATCAGCATTTTCCCTGATGTTAATCGGGTCTTGATTCGCTTGACGCTGCTG,3.96 z-score
6,CCGATTAACATCAGCATGGGAAATGATGTTAATCGGGTCTTGATTCGCTTGACGCTGCTG,1.93 z-score
7,CCGATTAACATCACCCATTCCCCTGATGTTAATCGGGTCTTGATTCGCTTGACGCTGCTG,5.33 z-score
8,CCGATTAACATCAGGGGGGGGTATGATGTTAATCGGGTCTTGATTCGCTTGACGCTGCTG,5.96 z-score
9,CCGATTAACATCAAGGGGGGGTATGATGTTAATCGGGTCTTGATTCGCTTGACGCTGCTG,5.09 z-score
10,CCGATTAACATCACGTTTTTCCCTGATGTTAATCGGGTCTTGATTCGCTTGACGCTGCTG,5.98 z-score
11,CCGATTAACATCAGGGAAGACGTTGATGTTAATCGGGTCTTGATTCGCTTGACGCTGCTG,1.67 z-score
12,CCGATTAACATCAACCAATTCCCTGATGTTAATCGGGTCTTGATTCGCTTGACGCTGCTG,1.83 z-score
13,CCGATTAACATCAGGATTTTCCCTGATGTTAATCGGGTCTTGATTCGCTTGACGCTGCTG,3.97 z-score
14,CCGATTAACATCAACCTCCCCCCTGATGTTAATCGGGTCTTGATTCGCTTGACGCTGCTG,6.38 z-score
15,CCGATTAACATCAGGGAAGTACATGATGTTAATCGGGTCTTGATTCGCTTGACGCTGCTG,1.54 z-score
16,CCGATTAACATCAGGGGAGATTATGATGTTAATCGGGTCTTGATTCGCTTGACGCTGCTG,5.91 z-score
17,CCGATTAACATCAGGGGAACATATGATGTTAATCGGGTCTTGATTCGCTTGACGCTGCTG,7.58 z-score
18,CCGATTAACATCACTTTTTTCCCTGATGTTAATCGGGTCTTGATTCGCTTGACGCTGCTG,6.08 z-score
19,CCGATTAACATCAGGGGTGGGGATGATGTTAATCGGGTCTTGATTCGCTTGACGCTGCTG,5.49 z-score
20,CCGATTAACATCAAATTCTCCCCTGATGTTAATCGGGTCTTGATTCGCTTGACGCTGCTG,8.72 z-score

row,Sequence,binding signal
1,CCGATTAACATCAAAAGTTTCCCTGATGTTAATCGGGTCTTGATTCGCTTGACGCTGCTG,6.99 z-score
2,CCGATTAACATCAAGCCCCCCCATGATGTTAATCGGGTCTTGATTCGCTTGACGCTGCTG,3.51 z-score
3,CCGATTAACATCAATTTATCCCCTGATGTTAATCGGGTCTTGATTCGCTTGACGCTGCTG,7.11 z-score
4,CCGATTAACATCAACGTTTCCCCTGATGTTAATCGGGTCTTGATTCGCTTGACGCTGCTG,7.56 z-score
5,CCGATTAACATCACGTATTCCCCTGATGTTAATCGGGTCTTGATTCGCTTGACGCTGCTG,6.56 z-score
6,CCGATTAACATCAACGTGGGGCGTGATGTTAATCGGGTCTTGATTCGCTTGACGCTGCTG,1.11 z-score
7,CCGATTAACATCACTATTTTCCCTGATGTTAATCGGGTCTTGATTCGCTTGACGCTGCTG,5.27 z-score
8,CCGATTAACATCACAAATTTCCCTGATGTTAATCGGGTCTTGATTCGCTTGACGCTGCTG,5.22 z-score
9,CCGATTAACATCAAGGGAAAAATTGATGTTAATCGGGTCTTGATTCGCTTGACGCTGCTG,5.22 z-score
10,CCGATTAACATCAGGGGTAACACTGATGTTAATCGGGTCTTGATTCGCTTGACGCTGCTG,4.28 z-score
11,CCGATTAACATCAAAAATTCCCATGATGTTAATCGGGTCTTGATTCGCTTGACGCTGCTG,5.2 z-score
12,CCGATTAACATCAACCCCCCCCATGATGTTAATCGGGTCTTGATTCGCTTGACGCTGCTG,4.94 z-score
13,CCGATTAACATCAACCCCCCCCTTGATGTTAATCGGGTCTTGATTCGCTTGACGCTGCTG,5.09 z-score
14,CCGATTAACATCAACCAATCCCCTGATGTTAATCGGGTCTTGATTCGCTTGACGCTGCTG,2.16 z-score
15,CCGATTAACATCAAGGGAAAAAATGATGTTAATCGGGTCTTGATTCGCTTGACGCTGCTG,5.23 z-score
16,CCGATTAACATCAATTTCCCGTATGATGTTAATCGGGTCTTGATTCGCTTGACGCTGCTG,3.1 z-score
17,CCGATTAACATCAAAGGGAATTCTGATGTTAATCGGGTCTTGATTCGCTTGACGCTGCTG,2.97 z-score
18,CCGATTAACATCACATACCCCCCTGATGTTAATCGGGTCTTGATTCGCTTGACGCTGCTG,3.97 z-score
19,CCGATTAACATCACTCTTTCCCCTGATGTTAATCGGGTCTTGATTCGCTTGACGCTGCTG,6.1 z-score
